Measured values published in the supplement of paper PMC13392028.
In all, about 4,100 sequences were measured (“RBNS R-value (6-mer enrichment in protein-bound RNA vs input library)”: median about 0.96, highest 2% from about 2.4 on). Shown is part of a subset that was picked to be rich in the highest values.

System: PyIESI-1 RRM domain (Plasmodium yoelii PY17X_0911200 aa 795-956, GST fusion)
Assay: RBNS R-value (6-mer enrichment in protein-bound RNA vs input library) (ratio); higher = stronger binding preference; the methods of the paper give 50 / 100 / 500 nM protein instead
Description: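 RNA Bind-n-Seq: recombinant GST-tagged IESI-1 RRM domain was incubated at room temperature with a random 40-nt in vitro transcribed RNA library at 250, 500 or 1000 nM protein. Bound RNA was pulled down on glutathione beads and sequenced. R-value is the enrichment of each 6-mer in the bound RNA relative to the input library. Each 6-mer sits inside the random 40-mer context, not as an isolated oligo. Values are replicate 1 only.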

Sequence | RBNS R-value (protein concentration: 250 nM) | RBNS R-value (protein concentration: 500 nM) | RBNS R-value (protein concentration: 1000 nM)
CGAUAA | 1.27 | 1.33 | 1.41
GAUAGU | 1.39 | 1.41 | 1.45
UGAUCG | 1.64 | 1.68 | 1.74
GAUGUC | 2.55 | 2.44 | 2.5
GAUUCA | 2.85 | 2.7 | 2.92
CAUUAA | 0.41 | 0.435 | 0.403
UAGAUC | 0.818 | 0.834 | 0.838
CCGCUA | 0.743 | 0.757 | 0.758
GCGAUC | 1.09 | 1.12 | 1.13
AUGAUG | 8.6 | 7.43 | 7.47
ACGAUC | 0.998 | 1 | 1.05
CAGUUC | 0.829 | 0.84 | 0.843
GAUUAC | 2.72 | 2.65 | 2.82
AGAUGA | 2.69 | 2.61 | 2.72
AUUCGG | 1.21 | 1.23 | 1.22
CGGAGC | 1.02 | 1.01 | 1
UGCCUC | 1.11 | 1.13 | 1.19
GAAAGG | 1.1 | 1.08 | 1.01
UCCGUG | 1.12 | 1.15 | 1.16
AUCCCU | 0.892 | 0.921 | 0.934
GGAUCA | 0.767 | 0.764 | 0.736
CGAUUG | 2.25 | 2.18 | 2.2
GGAUUU | 1.08 | 1.1 | 1.06
CAUUGA | 2.25 | 2.16 | 2.24

Sequence | RBNS R-value (protein concentration: 250 nM) | RBNS R-value (protein concentration: 500 nM) | RBNS R-value (protein concentration: 1000 nM)
UUUGUU | 0.893 | 0.907 | 0.907
UAUGCA | 0.689 | 0.714 | 0.705
CACACU | 0.829 | 0.834 | 0.839
UAGUGG | 0.775 | 0.827 | 0.76
GGAUCC | 0.932 | 0.922 | 0.909
GAUUGC | 3.17 | 2.85 | 2.87
CAAGGC | 0.956 | 0.935 | 0.949
UCAGAC | 0.883 | 0.894 | 0.893
UUUUGC | 1.25 | 1.28 | 1.3
AGUGAU | 3.53 | 3.36 | 3.56
CGUCGU | 0.673 | 0.674 | 0.653
AGCUGA | 1.72 | 1.68 | 1.68
UAUGUG | 0.924 | 0.971 | 0.978
AAAGCA | 0.883 | 0.885 | 0.861
AAUGUU | 0.8 | 0.836 | 0.819
AGUGAC | 1.01 | 1.04 | 1.02
UUCUUU | 0.927 | 0.977 | 1
UCUGAU | 4.51 | 4.2 | 4.42
CAGAUG | 1.85 | 1.83 | 1.93
GAUGUU | 2.92 | 2.8 | 2.87
GAAUGC | 1.17 | 1.18 | 1.17
UUAUGA | 1.76 | 1.72 | 1.81
UUGUUA | 0.717 | 0.765 | 0.738
GGAUGA | 1.75 | 1.71 | 1.69

Sequence | RBNS R-value (protein concentration: 250 nM) | RBNS R-value (protein concentration: 500 nM) | RBNS R-value (protein concentration: 1000 nM)
AGAUGG | 1.49 | 1.46 | 1.49
UACAGC | 0.713 | 0.73 | 0.722
GCAGUG | 1.11 | 1.14 | 1.12
AAAUGA | 2.48 | 2.3 | 2.4
AGAUGC | 1.47 | 1.52 | 1.65
AAUGAA | 1.03 | 1.02 | 1.02
AAUGGG | 1.06 | 1.06 | 1.03
AGGAUC | 0.785 | 0.788 | 0.757
CGCAAG | 0.91 | 0.907 | 0.917
UUGCAC | 1.32 | 1.29 | 1.31
GUGGAG | 0.967 | 0.977 | 0.96
UUACGC | 0.784 | 0.803 | 0.805
AUUAAC | 0.87 | 0.859 | 0.881
AGCUCC | 0.982 | 0.991 | 1
UAAUGA | 1.69 | 1.65 | 1.71
GACAUG | 1.52 | 1.48 | 1.5
GUGUUC | 0.821 | 0.855 | 0.82
GCUACU | 0.838 | 0.861 | 0.829
GAUGAA | 4.07 | 3.66 | 3.68
GGUGAA | 1 | 1.02 | 0.954
GAUGCC | 2.7 | 2.6 | 2.86
CAUGAG | 0.978 | 0.984 | 0.979
UCGAUC | 1.05 | 1.07 | 1.11
GGAUUG | 1.22 | 1.22 | 1.15

Sequence | RBNS R-value (protein concentration: 250 nM) | RBNS R-value (protein concentration: 500 nM) | RBNS R-value (protein concentration: 1000 nM)
ACCGCG | 1.03 | 1.03 | 1.04
ACUCUC | 0.893 | 0.906 | 0.906
AUGAAU | 1.41 | 1.35 | 1.36
CAAUGA | 2.27 | 2.18 | 2.28
AUCUGU | 0.889 | 0.916 | 0.89
ACAUUG | 1.19 | 1.17 | 1.2
CAGCGU | 0.779 | 0.809 | 0.78
UGCUCA | 0.956 | 0.977 | 1
CGAUAC | 1.26 | 1.34 | 1.39
UUUUGU | 0.927 | 0.945 | 0.932
AGCCUG | 1.33 | 1.33 | 1.36
GAACCU | 1.11 | 1.1 | 1.07
CUCGGA | 0.971 | 0.974 | 0.939
GAUGGC | 3.56 | 3.12 | 3.1
AAUGCU | 0.903 | 0.932 | 0.944
CUGCAU | 0.892 | 0.929 | 0.917
AGAUCU | 0.946 | 0.924 | 0.93
CUGAUU | 6.33 | 5.69 | 5.82
UAGGAG | 0.934 | 0.936 | 0.887
UCUGUU | 0.847 | 0.911 | 0.878
ACGAAU | 0.896 | 0.896 | 0.865
GGUGAU | 2.66 | 2.69 | 2.75
GAUCAG | 1.21 | 1.23 | 1.26
GAUUUC | 3.38 | 3.2 | 3.32

Sequence | RBNS R-value (protein concentration: 250 nM) | RBNS R-value (protein concentration: 500 nM) | RBNS R-value (protein concentration: 1000 nM)
CCCUCC | 1.15 | 1.13 | 1.17
AUGAGC | 1.51 | 1.48 | 1.49
GAUAGC | 2.53 | 2.39 | 2.48
AGAUAC | 1.02 | 1.09 | 1.09
UAUUCA | 0.554 | 0.565 | 0.571
UAUUUA | 0.42 | 0.445 | 0.418
GACGAG | 1.19 | 1.18 | 1.13
GUAUGU | 0.702 | 0.701 | 0.677
UCUCAA | 0.805 | 0.835 | 0.84
GUAAAA | 0.762 | 0.753 | 0.701
GUGGCC | 0.987 | 0.981 | 0.976
AAUGAG | 1.03 | 1.07 | 1.04
GGUGAG | 0.98 | 0.993 | 0.943
CCGGCG | 1.06 | 1.09 | 1.08
UGAUUG | 5.45 | 4.95 | 4.94
ACCUCG | 1.08 | 1.06 | 1.06
CAUUUU | 0.849 | 0.886 | 0.903
GGUGAC | 1.01 | 1.04 | 0.983
GAUGGG | 2.54 | 2.43 | 2.36
AAAUGC | 0.942 | 0.952 | 0.985
AUUUGG | 1.56 | 1.52 | 1.53
AAGGCU | 0.979 | 0.991 | 0.95
GGAUAG | 0.94 | 0.954 | 0.908
GUUUGG | 0.834 | 0.866 | 0.813

Sequence | RBNS R-value (protein concentration: 250 nM) | RBNS R-value (protein concentration: 500 nM) | RBNS R-value (protein concentration: 1000 nM)
UAUGAU | 4.89 | 4.59 | 4.9
CUUGAA | 1.18 | 1.17 | 1.15
GGAGCG | 1.01 | 1.01 | 0.994
UUGACA | 1.57 | 1.54 | 1.56
UGCUGA | 2.04 | 1.98 | 1.99
CAUUCC | 0.948 | 0.975 | 0.997
GAUGAC | 3.66 | 3.41 | 3.46
GAUUAG | 2.44 | 2.41 | 2.5
UUGAUU | 7.23 | 6.65 | 6.84
CAUUUG | 1.31 | 1.35 | 1.38
CACCUG | 1.72 | 1.67 | 1.73
GAUGAG | 3.25 | 3.07 | 3.06
CAGUGA | 1.6 | 1.58 | 1.62
CCGAUG | 2.44 | 2.4 | 2.5
AAUGAU | 5.76 | 5.22 | 5.56
CGAUUA | 1.73 | 1.79 | 1.94
GGAUAU | 0.856 | 0.872 | 0.845
GGGUGU | 0.909 | 0.99 | 0.941
CUAAGC | 0.741 | 0.738 | 0.733
ACUGAG | 1.18 | 1.19 | 1.13
GAUGUA | 2.51 | 2.41 | 2.52
CAAGGA | 1 | 0.973 | 0.963
AAUUUC | 1.1 | 1.11 | 1.15
GUGAUC | 1.68 | 1.71 | 1.81

Sequence | RBNS R-value (protein concentration: 250 nM) | RBNS R-value (protein concentration: 500 nM) | RBNS R-value (protein concentration: 1000 nM)
AUGAUC | 2.74 | 2.71 | 2.97
AUUUGU | 1.19 | 1.18 | 1.16
GAGGCA | 1.07 | 1.06 | 1.04
UAUGUA | 0.585 | 0.616 | 0.581
CAUUCG | 1.01 | 1.05 | 1.07
GAUGUG | 3.46 | 3.14 | 3.14
GAAUGU | 0.999 | 1 | 0.972
AAUCCC | 0.954 | 0.955 | 0.949
AGCCUU | 0.931 | 0.961 | 0.982
UCUGAA | 1.01 | 1.03 | 0.99
UUGAUA | 4.42 | 4.38 | 4.81
GAUCUA | 1.19 | 1.23 | 1.27
AUUGAC | 1.45 | 1.46 | 1.49
GAUGCG | 2.54 | 2.45 | 2.52
GGUUCG | 0.887 | 0.904 | 0.88
UUUGAC | 1.48 | 1.47 | 1.5
GGAUGC | 1.08 | 1.04 | 1.08
UACUAC | 0.519 | 0.53 | 0.491
CGAUCC | 1.19 | 1.22 | 1.26
UGAUGG | 5.96 | 5.24 | 5.21
AUGGGA | 1.34 | 1.34 | 1.29
CUUAGA | 0.933 | 0.948 | 0.93
GUGGCG | 0.953 | 0.954 | 0.937
GAUGCU | 2.48 | 2.42 | 2.51

Sequence | RBNS R-value (protein concentration: 250 nM) | RBNS R-value (protein concentration: 500 nM) | RBNS R-value (protein concentration: 1000 nM)
AAUUCA | 0.88 | 0.882 | 0.917
UAUCAG | 0.589 | 0.619 | 0.59
CAUGUU | 0.726 | 0.757 | 0.737
CGAACC | 1.09 | 1.06 | 1.06
GUUGAG | 0.856 | 0.907 | 0.877
GAUGCA | 2.66 | 2.5 | 2.68
AAACAA | 0.781 | 0.765 | 0.773
GAUUAA | 2.47 | 2.37 | 2.56
CGUACU | 0.773 | 0.765 | 0.73
UAGAUG | 1.64 | 1.65 | 1.73
GUCUGG | 0.813 | 0.839 | 0.796
UCCUCG | 0.965 | 0.991 | 0.988
AUUGAG | 1.23 | 1.24 | 1.21
UAUGCC | 0.797 | 0.84 | 0.861
UACGGA | 0.876 | 0.89 | 0.885
CGAUUC | 2.08 | 2.12 | 2.24
CAUGCU | 0.844 | 0.875 | 0.883
CUGCCA | 1.03 | 1.05 | 1.07
